Reference: PubChem BioAssay AID720597 (Broad Institute, 2013)
Results with a measured potency or affinity are listed apart. Activity calls are given as the source filed them.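 How the source made its calls: active means fitted half-maximal dose no more than twice the top valid tested dose, for compounds that lower signal; inconclusive means fit invalid, or curve flat with activity between -70 and -30; inactive means potency past limit, curve flat within ±30, or signal increasing.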

target: NAD-dependent protein deacylase sirtuin-5, mitochondrial (Homo sapiens) (UniProt Q9NXA8); assay: SIRT5 deacylase inhibitors, dose response, biochemical, fluorescence imaging, cherry-pick, set 6 (AID 720597); settings: Purified SirT5, succinyl-peptide-AMC/trypsin fluorescence; series mostly up to 15 µM;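 further: lower AMC signal can also come from blocking the trypsin step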
Sequence (Q9NXA8 whole entry, looked up): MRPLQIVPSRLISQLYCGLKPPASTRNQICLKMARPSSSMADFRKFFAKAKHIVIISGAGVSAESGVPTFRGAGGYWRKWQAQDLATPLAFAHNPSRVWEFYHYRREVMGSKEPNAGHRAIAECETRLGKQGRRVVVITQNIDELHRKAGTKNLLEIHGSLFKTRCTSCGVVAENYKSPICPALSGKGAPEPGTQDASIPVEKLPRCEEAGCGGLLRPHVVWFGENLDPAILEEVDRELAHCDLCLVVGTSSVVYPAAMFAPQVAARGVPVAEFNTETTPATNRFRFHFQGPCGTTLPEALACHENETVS

outcome, inactive:
C[C@@H]1CN([C@@H](C)CO)S(=O)(=O)c2ccc(/C=C/c3ccccc3)cc2O[C@@H]1CN(C)C(=O)Nc1cc(F)ccc1F, COc1ccc(NC(=O)N(C)C[C@@H]2Oc3cc(C#CCC(C)C)ccc3S(=O)(=O)N([C@H](C)CO)C[C@@H]2C)cc1, COc1ccccc1-c1ccc2c(c1)O[C@@H](CN(C)S(=O)(=O)c1ccccc1)[C@H](C)CN([C@@H](C)CO)S2(=O)=O, COc1ccc(NC(=O)N(C)C[C@@H]2Oc3cc(C#CCC(C)C)ccc3S(=O)(=O)N([C@@H](C)CO)C[C@@H]2C)cc1, CO[C@@H]1CC[C@@H]2CCOc3c(C#N)cccc3C(=O)N(C)C[C@@H](OC)[C@@H](C)C(=O)N(C)C[C@@H]1O2, C[C@H](CO)N1C[C@H](C)[C@H](CN(C)S(=O)(=O)c2ccc(F)cc2)Oc2cc(C#Cc3ccc(F)cc3)ccc2S1(=O)=O, COc1ccc(NC(=O)N(C)C[C@H]2Oc3cc(C#CCC(C)C)ccc3S(=O)(=O)N([C@H](C)CO)C[C@H]2C)cc1, COCCNC(=O)c1cc2c(c(-c3cccc(-c4cccc(F)c4)c3)n1)[C@H](CCO)N(S(=O)C(C)(C)C)C2 (stereo not given in full), COc1ccc(S(=O)(=O)Nc2ccc3c(c2)C(=O)N([C@H](C)CO)C[C@@H](C)[C@@H](CN(C)S(=O)(=O)c2ccccc2)OCCCC[C@@H](C)O3)cc1, C[C@H](CO)N1C[C@H](C)[C@H](CN(C)Cc2ccc(-c3ccccc3)cc2)OCc2ccccc2-c2ccccc2C1=O
